These results are taken from PubChem BioAssay AID1962 (The Scripps Research Institute Molecular Screening Center, 2009).

Each structure is given as a SMILES string. The campaign covered roughly 300,000 compounds. About 2,500 (0.83%) were called active. The entries come from a sample that favours actives as a whole. Values without a mark were called inactive.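 The calls were made as follows: active = inhibition above the mean of all tested compounds plus 3 SD, set per screening campaign (cut at about 24% in these data); inactive = the rest.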

For the assay, the system named is tRNA 2'-phosphotransferase TPT1 (Candida albicans SC5314). Description: Candida albicans TPT1 enzyme inhibitors, primary screen, biochemical, fluorescence polarization (AID 1962).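 Also: plate controls were DMSO alone for no effect and ferristatin control at 100 nM for full effect.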 To be noted: recombinant caTPT1, FP RNA substrate dephosphorylation; at 5 µM; hits give high values.
Regarding `Cc1cc(/C=C2/C(=N)N3C(=NC2=O)SN=C3S(C)(=O)=O)c(C)n1-c1ccccc1`, the inhibition was 4.75%.

In the case of `CC(=O)Oc1cccc(C(=O)Nc2ccccc2NC(=O)c2cccc(OC(C)=O)c2)c1`, the inhibition is -1.86%.

For `COc1cccc(-n2c(N)cc(=O)nc2SCC(=O)Nc2cc(C)on2)c1`, the inhibition is -0.29%.

As for `COc1ccc(C(=O)N/N=c2\oc3ccccc3cc2C(N)=O)cc1`, the inhibition is 4.71%.

With `CCOC(=O)/C(C#N)=C/c1ccc(N2CCCCC2)cc1`, the inhibition is 116% (active).

Consider `COC1(C2=NCCN2)COc2ccccc2O1` (centres undefined), for which the inhibition is -5.32%.

As to `COCCN(C(=O)c1ccccc1F)c1c(N)n(Cc2ccccc2)c(=O)[nH]c1=O`, the inhibition is 1.87%.

Take `Cc1ccc2cc(/C=N/NC(=O)[C@@H]3CCCN3)c(Cl)nc2c1`: the inhibition was -2.39%.

For `COc1cc(/C=C2/C(=O)NN(c3ccc(F)cc3)C2=O)cc([N+](=O)[O-])c1O`, the inhibition is -1.74%.

For the compound `Cc1cc(N=CC2=C(O)CCCC2=O)no1`, the inhibition is -5.36%.

Consider `CN(C)c1ccc(/C=C2\NC(=S)N(Cc3ccccc3)C2=O)cc1`, for which the inhibition was 196% (active).

Take `O=C(O)CCC(=O)NCc1ccc(C(=O)O)cc1`: the inhibition was -6.54%.

For the compound `O=C1OC(/C=C/c2ccccc2)=NC/1=C/c1ccco1`, the inhibition was 1.61%.

`CSCCC(NC(=O)c1ccc(Cl)cc1Cl)C(=O)NNC(=O)c1csc(N2CCOCC2)n1` (centres undefined): the inhibition is 1.09%.

Consider `CCOC(=O)c1cc2c(=O)[nH]c(C(Cl)(Cl)Cl)nc2o1`, for which the inhibition is 1.15%.

With `CN1CCN(CCC(=O)N/N=C/C=C2\N(C)c3ccccc3C2(C)C)CC1`, the inhibition is 11.7%.

`N#CC1=C(N)Oc2c(sc3ccccc23)C1c1ccco1` (centres undefined): the inhibition is 100% (active).

For `CCOC(=O)/C(C#N)=C/c1ccc(OCC(=O)Nc2ccccc2)c(OC)c1`, the inhibition is -2.78%.

As for `Cc1cc(Br)ccc1SCC(=O)OCC(=O)NCc1ccc2c(c1)OCO2`, the inhibition was -0.18%.

Regarding `CC(=O)n1c(C=Nc2ccccc2)c(O)c2ccccc21`, the inhibition is 37.8% (active).

Regarding `Cc1ccc(CSCC(=O)N(C)CC(=O)Nc2cccc(F)c2)cc1`, the inhibition was 1.31%.

`CCN(CC)c1ccc(/C=N/NC(=O)c2cnccn2)c(O)c1`: the inhibition was 1.75%.

Take `COc1ccc(Cc2nc(-c3ccccn3)no2)cc1OC`: the inhibition is 48.4% (active).

As to `COc1cc(/C=C2/C(=O)NN(c3cccc(Cl)c3)C2=O)cc(Br)c1O`, the inhibition is 130% (active).

For `Cc1cnc(C(=O)N2CCCC(C(=O)c3ccc(C(F)(F)F)cc3)C2)cn1` (centres undefined), the inhibition was -2.98%.

On to `Cc1ccc(Cc2nc(-c3cccc(C)c3)no2)cc1`, for which the inhibition is 1.83%.

For the compound `COC(=O)c1ccc(/C=N/N2C(C)CCCC2C)cc1` (centres undefined), the inhibition was 0.75%.

Consider `COc1cc(C(=O)N2CCN(C)CC2)cc(OC)c1OC`, for which the inhibition was 1.91%.

With `CN1C(=O)CC(c2ccccc2)C1=O` (centres undefined), the inhibition is -3.97%.

As to `Cn1cccc1/C=C1\SC(=S)N(NC(=O)c2ccc(Cl)cc2)C1=O`, the inhibition was 84.1% (active).

For the compound `CCOc1ccc(Oc2nc(C)cc(OC)n2)nn1`, the inhibition is -1.74%.

`O=[N+]([O-])c1ccc(N/N=C/c2ccccc2)cc1`: the inhibition was 28.2% (active).

In the case of `CCOC(=O)/C(C#N)=C/c1ccc(N2CCN(Cc3ccccc3)CC2)cc1`, the inhibition was 48% (active).

Turning to `C#CCOCCOCCOCCNc1nc(N2CCN(C(=O)[C@H](CCCCN)n3cc(CCC(=O)O)nn3)CC2)nc(N2CCN(C(=O)[C@H](CCCCN)n3cc(CC(C)O)nn3)CC2)n1` (some centres undefined), the inhibition was -2.04%.

With `NC1=C([N+](=O)[O-])C(c2ccccc2)C2=C(CCCC2=O)O1` (centres undefined), the inhibition is 2.19%.

In the case of `Cc1cc(NC(=O)Nc2c[nH]c(=O)[nH]c2=O)ccc1Br`, the inhibition was 0.27%.

Turning to `COc1ccccc1C1SCCN1C(=O)c1ccc([N+](=O)[O-])cc1` (centres undefined), the inhibition is 1.69%.

Turning to `CCOc1cc(/C=C(\C#N)c2nc(-c3cccs3)c(NC(C)=O)s2)ccc1O`, the inhibition is 111% (active).

Turning to `O=C(CNc1ccc(F)cc1F)NC(=O)NCc1ccco1`, the inhibition was -0.97%.

Turning to `CCCCNC(=O)Nc1c(C)cc(SC#N)cc1C`, the inhibition was -6.37%.

On to `CC(C)(C)C(=O)Nc1ccc(C(=O)N/N=C/c2ccccc2OC(=O)c2ccc(Cl)cc2Cl)cc1`, for which the inhibition is -2.72%.

Regarding `Cc1ccc(NC(=O)Nc2nnc(-c3ccncc3)s2)cc1`, the inhibition was -0.82%.

With `Nc1c(C(=O)c2cccs2)sc2nsc(SCCN3CCCCC3)c12`, the inhibition is 68.2% (active).

For `Cc1c(C)n2c(SCC(=O)N3CCCC3)nnc2[nH]c1=O`, the inhibition was 0.57%.

As for `COc1ccc(CCOC(=O)CNC(=O)c2ccc(Cl)cc2Cl)cc1`, the inhibition is -0.14%.

Regarding `CC(C)(C)NC(=O)COC(=O)c1cc(Cl)ccc1[N+](=O)[O-]`, the inhibition was -0.54%.

Regarding `CCC(=C/c1sc2ccc3ccccc3c2[n+]1C)/C=C1\Sc2ccc3ccccc3c2N1C`, the inhibition was 92% (active).

Regarding `CCOc1ccc(-n2c(O)c(/C=N/Nc3nc(C)cc(C)n3)c3ccccc3c2=O)cc1`, the inhibition is -0.65%.

Take `CCC(C)CN1CCC(CO)(Cc2ccccc2Cl)CC1` (centres undefined): the inhibition is -0.69%.

For the compound `Cc1ccc2c(c1)C(c1ccccc1)N(C(=O)c1ccc(S(=O)(=O)N3CCOCC3)cc1)CC(=O)N2` (centres undefined), the inhibition was 1.61%.

On to `CC(C)OCCCNc1nc2c(c(=O)n(Cc3ccccc3F)c(=O)n2C)n1C`, for which the inhibition is 2.3%.

As to `CCC1CCCCN1C(=S)Nc1ccc(C(C)=O)cc1` (centres undefined), the inhibition is -0.24%.

Turning to `CC(C(=O)Nc1ccc(F)c(F)c1F)N1CCCCCC1` (centres undefined), the inhibition was -0.32%.

In the case of `Cc1ccc(Nc2nnc(SCC(=O)c3cc4ccccc4o3)s2)cc1C`, the inhibition is 9.66%.

As for `CCCCCCc1cc2cc(-c3nnc(-c4ccccc4)o3)c(=O)oc2cc1O`, the inhibition was 133% (active).

For the compound `COc1ccccc1C(=O)NCCC(=O)NCC(c1ccco1)N1CCCCC1` (centres undefined), the inhibition is 1.82%.

On to `CCC(c1nnnn1Cc1ccco1)N(CCc1ccccc1)Cc1cc2ccc(OC)cc2[nH]c1=O` (centres undefined), for which the inhibition is -2.34%.

Regarding `Cc1cccc(NC(=O)c2ccc(COc3ccccc3[N+](=O)[O-])o2)n1`, the inhibition is 31.1% (active).

`CC(=O)Nc1ccc(S(=O)(=O)NCC(=O)OCc2cc(=O)oc3ccc4ccccc4c23)cc1`: the inhibition is 2.61%.

In the case of `CCCNC(=S)N1CCC(NC(=O)c2ccc(OC)cc2)CC1`, the inhibition is 3.14%.

For the compound `O=C(c1cccc(F)c1)N1CCN(c2ccc([N+](=O)[O-])c(N3CCCCC3)c2)CC1`, the inhibition is -2.61%.

As for `N#CC1=C(N)Oc2c(ccc3cccnc23)C1c1ccncc1` (centres undefined), the inhibition is 0.31%.

As for `Cc1ccc2nc(/C(C#N)=C\c3ccc(OC(=O)c4cccs4)cc3)[nH]c2c1`, the inhibition is 4.21%.

As to `O=C(Nc1cccc(F)c1)c1cc(-c2ccco2)nc2ccccc12`, the inhibition is 14.1%.

On to `Cc1cccc[n+]1CC(=O)c1ccccc1`, for which the inhibition is -3.95%.

On to `CCCCCCSc1ccc([C@@H]2[C@@H]3C(=O)N(CC)C(=O)[C@@H]3[C@]3(C(=O)OC)CCCCN23)cc1OC`, for which the inhibition was 1.68%.

Regarding `Cc1ccc2c(c1)N(CC(=O)N1CCOCC1)C(=O)CO2`, the inhibition was 1.05%.

Regarding `CN1/C(=c2/s/c(=C3/C(=O)N(c4ccccc4)NC3=Nc3ccccc3)n(C)c2=O)C(C)(C)c2ccccc21`, the inhibition was 128% (active).

For `CCN1C(=O)/C(=c2\s/c(=C3\Sc4ccccc4N3C)c(=O)n2C)N(C)C1=S`, the inhibition was -1.53%.

In the case of `CN1/C(=C\C=C2\N=C(c3ccc(F)cc3)OC2=O)C(C)(C)c2ccccc21`, the inhibition is 110% (active).

Regarding `CCC(C)CCN1CCN=C1N(C)C` (centres undefined), the inhibition was 0.6%.

For `Cc1ccc(C)c2[nH]c(=O)c(CCNC(=O)c3cccs3)cc12`, the inhibition is -3.33%.

`COC(=O)c1ccc(Sc2ccc(F)cc2)c(N)c1`: the inhibition is 1.95%.

Consider `COc1ccc(CCN2C(=O)C(C)=C(C)C2=O)cc1OC`, for which the inhibition was 1.36%.

Regarding `CC(C)NC(=O)c1ccc(Cl)cc1Cl`, the inhibition was -0.44%.

Take `Cc1ccc(Nc2ccc(C(N)=O)cc2[N+](=O)[O-])cc1`: the inhibition was -0.98%.

For the compound `O=C(NNC(=S)NC1CC2CCC1C2)c1ccc(Cl)cc1` (centres undefined), the inhibition is -4.71%.

As for `CCCC(=O)Nc1ncnc2c1ncn2[C@@H]1O[C@@H]2OP(=O)(O)OC[C@H]2[C@H]1OC(=O)CCC`, the inhibition is -4.36%.

Regarding `Cc1cccn2c(=O)c(/C=C(\C#N)C(N)=O)c(N3CCCCCC3)nc12`, the inhibition is -0.44%.

Regarding `NS(=O)(=O)c1cccc(NC(=O)CN2CCCc3ccccc32)c1`, the inhibition was 14.5%.

Regarding `CCOc1ccc(NC(=O)c2ccc(NC(=O)C3CCCO3)cc2)cc1` (centres undefined), the inhibition was 1.62%.

As to `CC1=C(C(=O)Nc2ccccc2)C(c2ccco2)C(C#N)=C(SCC(N)=O)N1` (centres undefined), the inhibition was -4.83%.

On to `CN(C)Cc1c(C(=O)N/N=C/c2ccccc2OCc2ccc(F)cc2)nnn1-c1nonc1N`, for which the inhibition is 2.3%.

For the compound `CCN(CC)c1ccc2cc(C(N)=O)/c(=N\NC(=O)c3ccncc3)oc2c1`, the inhibition is 133% (active).

On to `CC(C)c1ccc(Nc2nnc(SCC(=O)c3nnc(-c4ccccc4)o3)s2)cc1`, for which the inhibition was 42% (active).

In the case of `CN1C(=O)/C(=C/C=C2\SCCN2C)OC1=S`, the inhibition is 124% (active).

With `CCC(C)(C)c1ccc(Oc2ccc(NC(=O)COC(=O)C3=COCCO3)cc2)cc1`, the inhibition was 0.08%.

As for `O=C(/C=C/c1ccc(N2CCOCC2)cc1)c1ccccc1`, the inhibition is 84.1% (active).

With `NS(=O)(=O)c1ccc(CNC(=O)c2cnccn2)cc1`, the inhibition was -3.97%.
